Screening data: PubChem, several laboratories
Jurkat NFkB inh: inhibitors of the PMA/ionomycin-induced NF-kB reporter in Jurkat cells | PMA/ionomycin-induced NF-kB luciferase reporter, luminescence | inhibition, % at 4 µM | 330,000 tested, 0.53% active; in the data active means inhibition above about 50%
697 NFkB inh: lowers PMA/ionomycin-induced NF-kB signal in 697 B cells | inhibition, % at 4 µM | 330,000 tested, 0.33% active | 697 B-cell NF-kB luciferase reporter, 16 h; in the data active means inhibition above about 35%
Gli-Sufu antag: blocks Gli-Sufu signaling in a luciferase reporter | AID 588413 | Sufu-KO-LIGHT fibroblasts, Gli luciferase reporter luminescence | 340,000 tested, 0.74% active | inhibition, % at 5 µM;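 active means inhibition above about 55%, limit read from the data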;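 further: 0% = DMSO-treated cells and 100% = wells with medium but no cells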
COUP-TFII inh: inhibitors of human COUP-TFII (NR2F2); 370,000 tested, 0.7% active; inhibition, % at 8.6 µM; HEK293T NGFI-A luciferase reporter, luminescence; P24468;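 active means inhibition above a per-plate cutoff, mean inhibition of test wells between control levels plus 3 SD, cut at about 38% in these data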;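 further: cells cotransfected with COUP-TFII expression vector driving the NGFI-A reporter; 0% = median of COUP-TF2 test wells and 100% = reporter-only cells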
Target sequence (P24468 whole entry, looked up): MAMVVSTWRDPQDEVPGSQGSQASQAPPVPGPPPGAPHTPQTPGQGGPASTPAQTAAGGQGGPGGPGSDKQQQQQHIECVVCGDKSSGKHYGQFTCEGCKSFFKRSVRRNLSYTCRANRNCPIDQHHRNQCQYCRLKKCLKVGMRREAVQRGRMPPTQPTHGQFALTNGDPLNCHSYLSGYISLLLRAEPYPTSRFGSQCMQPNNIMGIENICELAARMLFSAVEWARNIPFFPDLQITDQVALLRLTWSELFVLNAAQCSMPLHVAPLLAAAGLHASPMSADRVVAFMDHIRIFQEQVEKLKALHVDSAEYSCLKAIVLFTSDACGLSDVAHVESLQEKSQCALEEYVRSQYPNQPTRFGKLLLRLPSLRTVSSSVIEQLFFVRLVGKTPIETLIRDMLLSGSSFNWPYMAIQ
GalR3 antagonist: antagonists of human GalR3; O60755; 360,000 tested, 0.44% active; inhibition, % at 3 µM; HEK293 GalR3-CNG cAMP membrane potential fluorescence; galR3 body fused to GalR1 C-terminus; AID 651719;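 active means inhibition above the screen-wide average plus 3 SD, cut at about 13% in these data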;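 further: forskolin and galanin both at EC90 stimulate the cells; cAMP rise reported by CNG channel membrane potential dye signal; 0% = forskolin plus galanin with DMSO and 100% = forskolin alone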
Jurkat NFkB conf: lowers PMA/ionomycin-induced NF-kB signal in Jurkat cells; shares compounds with Jurkat NFkB inh; Jurkat NF-kB luciferase, 16 h; inhibition, % at 4 µM; 2,700 tested, 27% active; AID 435020;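 active means inhibition reaching about 45% at 4 µM in either replicate, limit read from the data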;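 further: plate controls were PMA/ionomycin stimulated DMSO wells for no effect and unstimulated DMSO wells for full effect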
697 NFkB conf: lowers PMA/ionomycin-induced NF-kB signal in 697 B cells | shares compounds with 697 NFkB inh | 697 B-cell NF-kB luciferase, 16 h | inhibition, % at 4 µM | 2,000 tested, 35% active | AID 449746; in the data active means inhibition mostly above about 28%, no sharp cut-off; inactive means mostly below about 22%
Gli antag conf: Gli-SUFU antagonism confirmation, single concentration. AID 602428. 2,500 tested, 40% active. Sufu-KO-LIGHT cells, Gli luciferase reporter, luminescence. shares compounds with Gli-Sufu antag. inhibition, % at 5 µM;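 active means mean inhibition at 5 µM reaching about 45%, limit read from the data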;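 further: plate controls were DMSO-treated cells for no effect and wells lacking cells for full effect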
Gli cytotox: counter-screen for Gli-SUFU antagonists: cytotoxicity. shares compounds with Gli-Sufu antag. Sufu-KO-LIGHT cells cytotoxicity, ATP luminescence. cytotoxicity, % at 5 µM. 2,500 tested, 32% active. AID 651994;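 active means mean cytotoxicity at 5 µM above about 25%, limit read from the data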;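 further: cells exposed to compound overnight for roughly 16 to 18 hours; plate controls were DMSO wells with cells for no effect and medium without cells for full effect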
Wnt3a cs: counter-screen for Gli-SUFU antagonists: Wnt3a reporter inhibition; Wnt-LIGHT cells, Wnt3a-driven luciferase reporter, luminescence; shares compounds with Gli-Sufu antag; AID 651995; inhibition, % at 6.25 µM; 2,500 tested, 20% active;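 active means mean inhibition above about 25%, limit read from the data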
GalR3 conf: confirmation of human galanin receptor 3 antagonists | shares compounds with GalR3 antagonist | HEK293 GalR3 CNG cAMP biosensor, membrane potential fluorescence; galR3 fused to GalR1 carboxy tail; challenged with forskolin and galanin at EC90 | inhibition, % at 3 µM | 1,600 tested, 59% active;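 active means inhibition above the primary screen's cutoff, the mean inhibition of all screened compounds plus 3 SD, cut at about 13% in these data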;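 further: 0% = forskolin plus galanin and 100% = forskolin alone with DMSO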
CNG parental: acts as nonspecific agonist in parental HEK-CNG cells | shares compounds with GalR3 antagonist | HEK293-CNG parental cells, cAMP membrane potential fluorescence; normalised: DMSO wells 0%, forskolin wells 100% | activation, % at 3 µM | 1,600 tested, 10% active; in the data active means activation above about 1.3%
Gal4-VP16 ctr: counter-screen for COUP-TFII antagonists: inhibitors of VP16; shares compounds with COUP-TFII inh; HEK293 Gal4-VP16 luciferase reporter, luminescence; inhibition, % at 8.5 µM; 2,500 tested, 25% active; AID 687007; in the data active means inhibition above about 13%
NR2F2 inh conf: COUP-TFII (NR2F2) inhibition, confirmation assay; HEK293 NGFI-A luciferase reporter, luminescence; inhibition, % at 8.5 µM; 2,500 tested, 45% active; AID 687008; shares compounds with COUP-TFII inh;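 active means mean inhibition over three repeats above a set limit taken from the earlier primary screen, cut at about 38% in these data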;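 further: 100% = cells given the luciferase reporter alone without the COUP-TF2 vector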
An asterisk follows results filed as active; x = no result shown. Compounds with a hit are over-represented: about 2% of the library has one in this group of screens.

SMILES	Jurkat NFkB inh	697 NFkB inh	Gli-Sufu antag	COUP-TFII inh	GalR3 antagonist	Jurkat NFkB conf	GalR3 conf	CNG parental	Gal4-VP16 ctr	NR2F2 inh conf	others
COc1ccc(C(=O)NNC(=O)c2ccccn2)cc1	52*	-61	-54	46*	-5	63*	x	x	-112	-64
Cc1cc(N2CCN(C(=O)OC(C)(C)C)C[C@@H]2C)ccc1N1CCN(Cc2ccccc2)[C@H](C)C1	x	x	x	23	-5	x	x	x	x	x
CN=c1scc(-c2cccs2)n1/N=C/c1ccccc1O	77*	-15	81*	94*	-7	82*	x	x	88*	108*
CCOC(=O)CC1CCCCN1C(=O)c1cc(COc2cccc3cnccc23)on1 (stereo not given)	50*	-35	74*	71*	104*	72*	111*	0	16*	78*	Gli antag conf=62*;Gli cytotox=20;Wnt3a cs=25
CCCN1C(=O)c2ccc(C(=O)Nc3nccs3)cc2C1=O	0	-8	-3	-12	-4	x	x	x	x	x
CC(C)(C)c1ccc(Oc2ccc(NC(=O)c3ccco3)cn2)cc1	53*	-143	16	43*	-6	40	x	x	29*	59*
CS(=O)(=O)c1ccc(C(=O)NCC2(N3CCCCC3)CCCCC2)cc1	-7	15	19	5	-7	x	x	x	x	x
CCOC(=O)c1sc2nc(-c3ccccc3)ccc2c1N	-296	-336	-105	-64	1	-80	x	x	x	x	697 NFkB conf=-188
COc1ccc(N(Cc2ccccc2)C(=O)CSc2nnc(Cn3nnc4ccccc43)o2)cc1	14	4	5	12	-6	x	x	x	x	x
CCCCNC(=O)C[C@H]1C[C@@]2(C(=O)OC)C(=C[C@H](C(C)C)O[C@@H]2C2CC2)N(Cc2ccc3c(c2)OCO3)C1=O	x	x	x	2	x	x	x	x	x	x
CCOc1cccc2cc(-c3csc(NC(=O)CCC(=O)NCCCN4CCC(C)CC4)n3)c(=O)oc12	-185	-99	x	x	x	-71	x	x	x	x
C(=N\Nc1nc2ccccc2s1)/c1ccco1	-160	-297	-92	-46	1	-100	x	x	x	x	697 NFkB conf=-245
O=C(Nc1ccc(Oc2cccnc2)nc1)c1ccc(C(F)(F)F)cc1	50*	-42	3	66*	77*	57*	61*	0	2	38*
Cc1ccc2oc(C(=O)Nc3cc(C)on3)c(C)c2c1	-169	-47	-132	-50	-2	-75	x	x	x	x
CCN(CC)S(=O)(=O)c1ccc(Oc2ccc(S(=O)(=O)N(CC)CC)cc2)cc1	55*	84*	80*	38*	-2	75*	x	x	3	9	697 NFkB conf=87*;Gli antag conf=85*;Gli cytotox=45*;Wnt3a cs=29*
CC(=O)N1CCN(C(=O)c2cc(C)nc3ccccc23)CC1	6	9	-31	6	-6	x	x	x	x	x
